From paper PMC11006913
Changes are numbered by the printed parent chain.

Experiments:
Experiment in all cases: PBM; 200 nM protein, PBS
Details in all cases: dsDNA, one strand shown
HOXC10 [1] = target: HOXC10 (Homo sapiens, UniProt Q9NYD6 254-340)
PAX4 [2] = target: T1, PAX4 (Homo sapiens, UniProt O43316 9-242, R200K)
T1 sequence: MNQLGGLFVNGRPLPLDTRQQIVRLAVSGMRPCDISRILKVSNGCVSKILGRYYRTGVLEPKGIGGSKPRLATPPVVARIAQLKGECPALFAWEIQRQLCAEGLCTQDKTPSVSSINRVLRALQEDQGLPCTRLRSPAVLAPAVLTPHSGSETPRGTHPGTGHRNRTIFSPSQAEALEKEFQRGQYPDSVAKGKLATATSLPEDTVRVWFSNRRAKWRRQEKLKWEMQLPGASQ

PAX4 [3] = target: T2, PAX4 (Homo sapiens, UniProt O43316 9-242, R227W)
T2 sequence: T1 sequence with K192R, R219W

CRX = CRX (Homo sapiens, UniProt O43186 26-111, R41L)
ALX3 [4] = target: ALX3 (Homo sapiens, UniProt O95076 139-225, N203Q)
HOXC10 [5] = target: HOXC10 (Homo sapiens, UniProt Q9NYD6 254-340, K271E)
ALX3 [6] = target: ALX3 (Homo sapiens, UniProt O95076 139-225)
ALX3 [7] = target: ALX3 (Homo sapiens, UniProt O95076 139-225, L168Q)
ALX3 [8] = target: ALX3 (Homo sapiens, UniProt O95076 139-225, L168V)
ALX3 [9] = target: ALX3 (Homo sapiens, UniProt O95076 139-225, N203S)
HOXD13 [10] = target: HOXD13 (Homo sapiens, UniProt P35453 263-343, T313R)
HOXC9 = HOXC9 (Homo sapiens, UniProt P31274 178-260, R222W)
HOXD13 [11] = target: HOXD13 (Homo sapiens, UniProt P35453 263-343)
HOXD13 [12] = target: HOXD13 (Homo sapiens, UniProt P35453 263-343, T313A)
PITX2 = PITX2 (Homo sapiens, UniProt Q99697 72-157)

Chain of HOXC10 (Homo sapiens, UniProt Q9NYD6 254-340, K271E) (Q9NYD6 254-340 K271E): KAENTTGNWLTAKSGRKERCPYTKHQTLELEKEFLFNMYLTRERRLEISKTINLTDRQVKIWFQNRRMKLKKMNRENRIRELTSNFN
Chain of HOXC10 (Homo sapiens, UniProt Q9NYD6 254-340) (Q9NYD6 254-340): as the sequence (Q9NYD6 254-340 K271E) above, with E18K counted along it
Chain of HOXD13 (Homo sapiens, UniProt P35453 263-343, T313R) (P35453 263-343 T313R): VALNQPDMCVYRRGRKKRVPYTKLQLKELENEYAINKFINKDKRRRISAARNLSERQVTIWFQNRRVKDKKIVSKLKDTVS
Chain of ALX3 (Homo sapiens, UniProt O95076 139-225, L168Q) (O95076 139-225 L168Q): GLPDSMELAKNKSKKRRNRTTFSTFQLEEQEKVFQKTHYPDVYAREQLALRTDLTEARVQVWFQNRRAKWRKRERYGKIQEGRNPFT
Chain of HOXC9 (P31274 178-260 R222W): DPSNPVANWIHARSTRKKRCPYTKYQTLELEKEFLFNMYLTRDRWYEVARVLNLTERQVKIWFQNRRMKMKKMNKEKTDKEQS
Chain of HOXD13 (Homo sapiens, UniProt P35453 263-343, T313A) (P35453 263-343 T313A): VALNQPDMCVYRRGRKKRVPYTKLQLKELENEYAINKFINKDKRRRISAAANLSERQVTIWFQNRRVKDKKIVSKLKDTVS
Chain of ALX3 (Homo sapiens, UniProt O95076 139-225, N203S) (O95076 139-225 N203S): as the sequence (O95076 139-225 L168Q) above, with Q30L, N65S counted along it
Chain of ALX3 (Homo sapiens, UniProt O95076 139-225, L168V) (O95076 139-225 L168V): as the sequence (O95076 139-225 L168Q) above, with Q30V counted along it
Chain of ALX3 (Homo sapiens, UniProt O95076 139-225, N203Q) (O95076 139-225 N203Q): as the sequence (O95076 139-225 L168Q) above, with Q30L, N65Q counted along it
Chain of ALX3 (Homo sapiens, UniProt O95076 139-225) (O95076 139-225): as the sequence (O95076 139-225 L168Q) above, with Q30L counted along it
Chain of CRX (O43186 26-111 R41L): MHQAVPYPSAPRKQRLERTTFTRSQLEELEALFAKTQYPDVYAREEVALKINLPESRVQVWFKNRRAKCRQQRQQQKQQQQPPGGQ
Chain of HOXD13 (Homo sapiens, UniProt P35453 263-343) (P35453 263-343): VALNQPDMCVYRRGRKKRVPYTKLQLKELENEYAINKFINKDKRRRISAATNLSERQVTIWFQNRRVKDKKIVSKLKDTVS

How did the binding signal (HOXC10 [1]) turn out when TAATACGA was run?
Its binding signal is 11 upbm affinity estimate (log intensity, higher = more binding, comparable within an allelic series).

And the binding signal (PAX4 [2])?
Its binding signal is 11.6 upbm affinity estimate (log intensity, higher = more binding, comparable within an allelic series).

And the binding signal (PAX4 [3])?
Its binding signal is 10.9 upbm affinity estimate (log intensity, higher = more binding, comparable within an allelic series).

What about the binding signal (CRX) of the same sequence?
Its binding signal is 10.4 upbm affinity estimate (log intensity, higher = more binding, comparable within an allelic series).

Which results are given for AGCTGGCG?
binding signal (HOXC10 [1]): 9.96 upbm affinity estimate (log intensity, higher = more binding, comparable within an allelic series); binding signal (ALX3 [4]): 7.77 upbm affinity estimate (log intensity, higher = more binding, comparable within an allelic series); binding signal (HOXC10 [5]): 9.94 upbm affinity estimate (log intensity, higher = more binding, comparable within an allelic series); binding signal (ALX3 [6]): 7.78 upbm affinity estimate (log intensity, higher = more binding, comparable within an allelic series); binding signal (ALX3 [7]): 7.68 upbm affinity estimate (log intensity, higher = more binding, comparable within an allelic series); binding signal (ALX3 [8]): 7.73 upbm affinity estimate (log intensity, higher = more binding, comparable within an allelic series); binding signal (ALX3 [9]): 7.86 upbm affinity estimate (log intensity, higher = more binding, comparable within an allelic series)

What does the source list for ATAGATGA?
binding signal (HOXC10 [1]): 10.8 upbm affinity estimate (log intensity, higher = more binding, comparable within an allelic series); binding signal (HOXC10 [5]): 10.8 upbm affinity estimate (log intensity, higher = more binding, comparable within an allelic series)

What does the source list for CGCCAGCG?
binding signal (HOXC10 [1]): 10 upbm affinity estimate (log intensity, higher = more binding, comparable within an allelic series); binding signal (HOXC10 [5]): 9.94 upbm affinity estimate (log intensity, higher = more binding, comparable within an allelic series)

With AGCTTCTG as the sequence, how does the binding signal (HOXC10 [1]) read?
The binding signal was 10.1 upbm affinity estimate (log intensity, higher = more binding, comparable within an allelic series).

What about the binding signal (HOXC10 [5]) of the same sequence?
Its binding signal is 10 upbm affinity estimate (log intensity, higher = more binding, comparable within an allelic series).

Which binding signal (HOXC10 [1]) does the source give for ATAAAAAT here?
The binding signal was 12.2 upbm affinity estimate (log intensity, higher = more binding, comparable within an allelic series).

What about the binding signal (HOXD13 [10]) of the same sequence?
The binding signal was 10.7 upbm affinity estimate (log intensity, higher = more binding, comparable within an allelic series).

And the binding signal (HOXC10 [5])?
The binding signal was 11.7 upbm affinity estimate (log intensity, higher = more binding, comparable within an allelic series).

And the binding signal (HOXC9)?
The binding signal was 11.2 upbm affinity estimate (log intensity, higher = more binding, comparable within an allelic series).

CCCGTAAA was tested. Which binding signal (HOXC10 [1]) did it give?
The binding signal was 11.3 upbm affinity estimate (log intensity, higher = more binding, comparable within an allelic series).

And the binding signal (HOXD13 [10])?
Its binding signal is 10.6 upbm affinity estimate (log intensity, higher = more binding, comparable within an allelic series).

What about the binding signal (HOXD13 [11]) of the same sequence?
The binding signal was 11.9 upbm affinity estimate (log intensity, higher = more binding, comparable within an allelic series).

And the binding signal (HOXD13 [12])?
Its binding signal is 11.6 upbm affinity estimate (log intensity, higher = more binding, comparable within an allelic series).

Which binding signal (HOXC10 [1]) does the source give for CGTGAATA here?
Its binding signal is 10.7 upbm affinity estimate (log intensity, higher = more binding, comparable within an allelic series).

What about the binding signal (HOXC10 [5]) of the same sequence?
The binding signal was 10.7 upbm affinity estimate (log intensity, higher = more binding, comparable within an allelic series).

For AGGGCCAG, which binding signal (HOXC10 [1]) is on record?
The binding signal was 9.98 upbm affinity estimate (log intensity, higher = more binding, comparable within an allelic series).

What about the binding signal (HOXC10 [5]) of the same sequence?
The binding signal was 10 upbm affinity estimate (log intensity, higher = more binding, comparable within an allelic series).

For AGCTCTGC, which binding signal (HOXC10 [1]) is on record?
The binding signal was 9.99 upbm affinity estimate (log intensity, higher = more binding, comparable within an allelic series).

What about the binding signal (HOXC10 [5]) of the same sequence?
The binding signal was 9.97 upbm affinity estimate (log intensity, higher = more binding, comparable within an allelic series).

What does the source list for AGGCTTCG?
binding signal (HOXC10 [1]): 9.94 upbm affinity estimate (log intensity, higher = more binding, comparable within an allelic series); binding signal (HOXC10 [5]): 10 upbm affinity estimate (log intensity, higher = more binding, comparable within an allelic series)

Which results are given for CGAGGAGC?
binding signal (HOXC10 [1]): 9.97 upbm affinity estimate (log intensity, higher = more binding, comparable within an allelic series); binding signal (HOXC10 [5]): 9.97 upbm affinity estimate (log intensity, higher = more binding, comparable within an allelic series)

Which binding signal (HOXC10 [1]) does the source give for ATGTCATA here?
Its binding signal is 11.1 upbm affinity estimate (log intensity, higher = more binding, comparable within an allelic series).

What about the binding signal (HOXC10 [5]) of the same sequence?
The binding signal was 11.1 upbm affinity estimate (log intensity, higher = more binding, comparable within an allelic series).

Which binding signal (HOXC10 [1]) does the source give for ACATAAGT here?
The binding signal was 10.9 upbm affinity estimate (log intensity, higher = more binding, comparable within an allelic series).

And the binding signal (PITX2)?
Its binding signal is 9.71 upbm affinity estimate (log intensity, higher = more binding, comparable within an allelic series).

And the binding signal (HOXC10 [5])?
The binding signal was 10.8 upbm affinity estimate (log intensity, higher = more binding, comparable within an allelic series).

With AAGCCTGG as the sequence, how does the binding signal (HOXC10 [1]) read?
The binding signal was 10.1 upbm affinity estimate (log intensity, higher = more binding, comparable within an allelic series).

What about the binding signal (HOXC10 [5]) of the same sequence?
The binding signal was 10 upbm affinity estimate (log intensity, higher = more binding, comparable within an allelic series).

With GAAGCTCC as the sequence, how does the binding signal (HOXC10 [1]) read?
Its binding signal is 10.1 upbm affinity estimate (log intensity, higher = more binding, comparable within an allelic series).

And the binding signal (HOXC10 [5])?
The binding signal was 10.1 upbm affinity estimate (log intensity, higher = more binding, comparable within an allelic series).

With ACGAAGCT as the sequence, how does the binding signal (HOXC10 [1]) read?
The binding signal was 10 upbm affinity estimate (log intensity, higher = more binding, comparable within an allelic series).

And the binding signal (HOXC10 [5])?
The binding signal was 10.1 upbm affinity estimate (log intensity, higher = more binding, comparable within an allelic series).

For CCGACTCG, which binding signal (HOXC10 [1]) is on record?
Its binding signal is 10.1 upbm affinity estimate (log intensity, higher = more binding, comparable within an allelic series).

What about the binding signal (HOXC10 [5]) of the same sequence?
The binding signal was 10.1 upbm affinity estimate (log intensity, higher = more binding, comparable within an allelic series).

Which results are given for CTAGCCAG?
binding signal (HOXC10 [1]): 10.1 upbm affinity estimate (log intensity, higher = more binding, comparable within an allelic series); binding signal (HOXC10 [5]): 10.1 upbm affinity estimate (log intensity, higher = more binding, comparable within an allelic series)
